Records with an inconclusive call do not appear. Active and inactive are the calls of the source. The call rests on the fitted dose curve; in most records, active means well fitted cell-killing curve with a large enough effect; inconclusive means small, poorly fitted or top-dose-only effect; inactive means flat fitted curve, though single readings scatter.
test: Cell Viability - LYMP2-013 (AID 970); details: LYMP2-013 lymphoblastoid cells viability; series mostly up to 92.2 µM; activity change, negative = cytotoxic: at the top concentration;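 further: cells exposed to compound for 24 h at 37 °C; 0% = DMSO only and full inhibition = tetraoctylammonium bromide control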
In short: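 In complete culture medium, human lymphoblastoid cells were dosed for 24 hr at 37 C, with tetraoctylammonium bromide (6.4pM to 92 uM) as positive control. Viability reflects luciferase-based ATP signal; AC50 derived from concentration-response curves.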
Further: nearly all actives have a fitted effect of over 55% in size.

Row | Structure (SMILES) | activity change, negative = cytotoxic | Potency
1 | Brc1ccccc1 | -1.8% (inactive) | 
2 | CCOP(=S)(OCC)SCSC(C)(C)C | -3.74% (inactive) | 
3 | C=C(C)C#N | -17% (inactive) | 
4 | CCSC(=O)Cl | -4.57% (inactive) | 
5 | Cc1cccc([N+](=O)[O-])c1 | -2.71% (inactive) | 
6 | Nc1c(Cl)c(Cl)nc(C(=O)O)c1Cl | -0.224% (inactive) | 
7 | CC(C)(C)OOC(C)(C)C | 0.994% (inactive) | 
8 | C=C(C)C(=O)OCC1CO1 (centres undefined) | -2.74% (inactive) | 
9 | Cc1ccc([N+](=O)[O-])cc1C | 5.52% (inactive) | 
10 | O=[N+]([O-])c1ccc(Cl)c(Cl)c1 | -0.594% (inactive) | 
11 | C=CC(=C)C | -1.22% (inactive) | 
12 | Cc1ccc2ccccc2c1 | 2.49% (inactive) | 
13 | Nc1ccccc1Cl | -5.86% (inactive) | 
14 | Clc1ccc2ccccc2c1 | -3.04% (inactive) | 
15 | [O-][Br+2]([O-])O |  | inactive
16 | Clc1nc(Cl)nc(Nc2ccccc2Cl)n1 | -5.29% (inactive) | 
17 | OCC1CO1 (centres undefined) | -8.06% (inactive) | 
18 | C=CCOC(=O)c1ccccc1N | -5.02% (inactive) | 
19 | C=CC(N)=O |  | inactive
20 | CC(C)(c1ccccc1)c1ccc(O)cc1 | -3.89% (inactive) | 

Row | Structure (SMILES) | activity change, negative = cytotoxic | Potency
21 | CCN(CC)c1ccccc1 | -0.791% (inactive) | 
22 | S=C=Nc1cccc2ccccc12 | -5.95% (inactive) | 
23 | N#CCCCl |  | inactive
24 | O=NN(CCO)CCO | -1.18% (inactive) | 
25 | Cc1ccccc1N |  | inactive
26 | C=CCOC(C)=O | -19.2% (inactive) | 
27 | CCCC(=O)Cl | -1.02% (inactive) | 
28 | NC(=S)Nc1ccccc1 |  | inactive
29 | O=C(Cl)/C=C/C(=O)Cl | -2.59% (inactive) | 
30 | C=C(Cl)Cl | -3.04% (inactive) | 
31 | ClCBr | -12.5% (inactive) | 
32 | COc1ccc(C=O)cc1OC | -3.84% (inactive) | 
33 | C=CC(=O)OCC | -4.88% (inactive) | 
34 | c1nc[nH]n1 | -6.52% (inactive) | 
35 | c1ccc2c(c1)CCCC2 | 1.99% (inactive) | 
36 | CCCSC(=O)Cl | -4.88% (inactive) | 
37 | Clc1cccc(C(Cl)(Cl)Cl)n1 | 2.21% (inactive) | 
38 | O=NN(c1ccccc1)c1ccccc1 | -6.96% (inactive) | 
39 | C1CCC2CCCCC2C1 (centres undefined) | -2.78% (inactive) | 
40 | CC(O)CCl (centres undefined) | -11.1% (inactive) | 

test: Cell Viability - LYMP2-015 (AID 971); details: LYMP2-015 lymphoblastoid cell viability; series mostly up to 92.2 µM; activity change, negative = lower viability: at the top concentration;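 further: cells exposed to compound for 24 h; 0% = DMSO only and full effect = 92 µM tetraoctylammonium bromide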
In short: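 AC50 values reflect Hill-model fits of ATP-based luminescence (CellTiter-Glo) from a human lymphoblastoid line, 2500 cells/well, treated 24 hr at 37 C.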

Row | Structure (SMILES) | activity change, negative = lower viability | Potency
41 | Brc1ccccc1 | 2.09% (inactive) | 
42 | CCOP(=S)(OCC)SCSC(C)(C)C | 16% (inactive) | 
43 | C=C(C)C#N | -26.4% (inactive) | 
44 | CCSC(=O)Cl | -7.13% (inactive) | 
45 | Cc1cccc([N+](=O)[O-])c1 | 1.89% (inactive) | 
46 | Nc1c(Cl)c(Cl)nc(C(=O)O)c1Cl | -9.99% (inactive) | 
47 | CC(C)(C)OOC(C)(C)C | -4.05% (inactive) | 
48 | C=C(C)C(=O)OCC1CO1 (centres undefined) | -0.142% (inactive) | 
49 | Cc1ccc([N+](=O)[O-])cc1C | -9.51% (inactive) | 
50 | O=[N+]([O-])c1ccc(Cl)c(Cl)c1 | -9.79% (inactive) | 
51 | C=CC(=C)C | -8% (inactive) | 
52 | Cc1ccc2ccccc2c1 | -15.9% (inactive) | 
53 | Nc1ccccc1Cl | 3.94% (inactive) | 
54 | Clc1ccc2ccccc2c1 | -6.55% (inactive) | 
55 | [O-][Br+2]([O-])O |  | inactive
56 | Clc1nc(Cl)nc(Nc2ccccc2Cl)n1 | -9.02% (inactive) | 
57 | OCC1CO1 (centres undefined) | 4.95% (inactive) | 
58 | C=CCOC(=O)c1ccccc1N | -3.55% (inactive) | 
59 | C=CC(N)=O | -8.11% (inactive) | 
60 | CC(C)(c1ccccc1)c1ccc(O)cc1 | -6.91% (inactive) | 

Row | Structure (SMILES) | activity change, negative = lower viability | Potency
61 | CCN(CC)c1ccccc1 | -6.44% (inactive) | 
62 | S=C=Nc1cccc2ccccc12 | -6.99% (inactive) | 
63 | N#CCCCl |  | inactive
64 | O=NN(CCO)CCO | -0.13% (inactive) | 
65 | Cc1ccccc1N |  | inactive
66 | C=CCOC(C)=O | -13.9% (inactive) | 
67 | CCCC(=O)Cl | 2.73% (inactive) | 
68 | NC(=S)Nc1ccccc1 |  | inactive
69 | O=C(Cl)/C=C/C(=O)Cl | -0.0285% (inactive) | 
70 | C=C(Cl)Cl | -7.92% (inactive) | 
71 | ClCBr | -23% (inactive) | 
72 | COc1ccc(C=O)cc1OC | -2.13% (inactive) | 
73 | C=CC(=O)OCC | 7.38% (inactive) | 
74 | c1nc[nH]n1 | -5.12% (inactive) | 
75 | c1ccc2c(c1)CCCC2 | -2.13% (inactive) | 
76 | CCCSC(=O)Cl | -8.02% (inactive) | 
77 | Clc1cccc(C(Cl)(Cl)Cl)n1 | 0.754% (inactive) | 
78 | O=NN(c1ccccc1)c1ccccc1 | -17.9% (inactive) | 
79 | C1CCC2CCCCC2C1 (centres undefined) | -16.2% (inactive) | 
80 | CC(O)CCl (centres undefined) | 2.64% (inactive) | 

test: Cell Viability - LYMP2-017 (AID 972); details: LYMP2-017 lymphoblastoid cell viability; series mostly up to 92.2 µM; activity change, negative = cytotoxicity: at the top concentration;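 further: cells exposed to compound for 24 hours at 37 °C; on the % scale 0 is the no-effect control and ±100 the full control effect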
In short: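 In this qHTS format, lymphoblastoid cells in complete medium receive test compound for a day at 37 C before ATP content is quantified by luciferase luminescence. Reported AC50 figures come from standard Hill-equation curve fitting.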

Row | Structure (SMILES) | activity change, negative = cytotoxicity | Potency
81 | Brc1ccccc1 | -15.7% (inactive) | 
82 | CCOP(=S)(OCC)SCSC(C)(C)C | -2.45% (inactive) | 
83 | CCSC(=O)Cl | -6.39% (inactive) | 
84 | Cc1cccc([N+](=O)[O-])c1 | 5% (inactive) | 
85 | Nc1c(Cl)c(Cl)nc(C(=O)O)c1Cl | -13.7% (inactive) | 
86 | CC(C)(C)OOC(C)(C)C | -3.95% (inactive) | 
87 | C=C(C)C(=O)OCC1CO1 (centres undefined) | -12.3% (inactive) | 
88 | Cc1ccc([N+](=O)[O-])cc1C | -12.4% (inactive) | 
89 | O=[N+]([O-])c1ccc(Cl)c(Cl)c1 | -23.9% (inactive) | 
90 | C=CC(=C)C | -10.6% (inactive) | 
91 | Cc1ccc2ccccc2c1 | -5.44% (inactive) | 
92 | Nc1ccccc1Cl | -5.21% (inactive) | 
93 | Clc1ccc2ccccc2c1 | 4.19% (inactive) | 
94 | [O-][Br+2]([O-])O |  | inactive
95 | Clc1nc(Cl)nc(Nc2ccccc2Cl)n1 | -8.48% (inactive) | 
96 | OCC1CO1 (centres undefined) | -1.43% (inactive) | 
97 | C=CCOC(=O)c1ccccc1N | -13.6% (inactive) | 
98 | C=CC(N)=O |  | inactive
99 | CC(C)(c1ccccc1)c1ccc(O)cc1 | -6.3% (inactive) | 
100 | CCN(CC)c1ccccc1 | -10.3% (inactive) | 

Row | Structure (SMILES) | activity change, negative = cytotoxicity | Potency
101 | S=C=Nc1cccc2ccccc12 | -6.6% (inactive) | 
102 | N#CCCCl |  | inactive
103 | O=NN(CCO)CCO | -21% (inactive) | 
104 | Cc1ccccc1N |  | inactive
105 | C=CCOC(C)=O | -2.98% (inactive) | 
106 | CCCC(=O)Cl | -1.35% (inactive) | 
107 | NC(=S)Nc1ccccc1 |  | inactive
108 | O=C(Cl)/C=C/C(=O)Cl | 1.22% (inactive) | 
109 | C=C(Cl)Cl | -6.4% (inactive) | 
110 | ClCBr | -29.2% (inactive) | 
111 | COc1ccc(C=O)cc1OC | 1.99% (inactive) | 
112 | C=CC(=O)OCC | 1.52% (inactive) | 
113 | c1nc[nH]n1 | -1.01% (inactive) | 
114 | c1ccc2c(c1)CCCC2 | -3.5% (inactive) | 
115 | CCCSC(=O)Cl | 1.09% (inactive) | 
116 | Clc1cccc(C(Cl)(Cl)Cl)n1 | 6.09% (inactive) | 
117 | O=NN(c1ccccc1)c1ccccc1 | 2.82% (inactive) | 
118 | C1CCC2CCCCC2C1 (centres undefined) | -6.35% (inactive) | 
119 | CC(O)CCl (centres undefined) | -1.69% (inactive) | 

Reference: PubChem BioAssay (NCATS)
